Screening data: PubChem BioAssay, National Center for Advancing Translational Sciences (NCATS)
VACV Venus inh – vaccinia inhibition (Venus reporter). Vaccinia virus Venus reporter expression, fluorescence. Potency, µM (titrated, usually from 36.5 µM), without a hit: at the top dose activity change, negative = inhibition, most hits filed as inhibitors. hit rate 0.46% among 330,000. AID 720580; calls by dose curve; tested in A549 cells; further: potency means the concentration at half of the fitted maximal effect; nearly all actives have a fitted effect of over 30% in size
HCMV inh – inhibitors of human cytomegalovirus | AID 1259415 | HFF cells, HCMV-luciferase reporter, 72 h; hits give low values | hit rate 4.5% among 410,000 | activity change, negative = inhibition, % at 57.5 µM; in the data active means activity change below about -60%; inconclusive means no clear call, values can overlap the other calls; inactive means above about -39%
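Two-dose cell screen: HFF monolayers treated with compounds and infected with luciferase-expressing HCMV at 1 PFU/cell, 72 h at 37C, then lysed for luciferase measurement.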
Marburg entry inh – Marburg virus entry inhibition; Potency, µM (highest dose often 37.8 µM), without a hit: top-dose activity change, negative = inhibition, most hits filed as inhibitors; hit rate 1.8% among 300,000; Marburg virus pseudotyped entry inhibition, cell reporter; AID 540276; calls by dose curve; tested in HEK293 cells; further: potency means the concentration at half of the fitted maximal effect
FMDV antiviral – foot and mouth disease virus antiviral activity. hit rate 1.2% among 410,000. Potency, µM (series often up to 57.9 µM), for the others: top-dose activity change, negative = inhibition, hits mostly inhibitors. AID 1159524. FMDV antiviral cell-based qHTS; calls by dose curve; tested in HEK293T cells; further: read-out not given here; potency means the concentration at half of the fitted maximal effect; nearly all actives have a fitted effect of over 45% in size
Vaccinia mCherry – vaccinia inhibition (mCherry reporter); Vaccinia virus mCherry reporter infection, fluorescence; Potency, µM (highest dose often 36.5 µM), inactives show at the highest dose activity change, negative = inhibition, most hits filed as inhibitors; hit rate 0.63% among 310,000; AID 720579; calls by dose curve; tested in A549 cells; further: potency means the concentration at half of the fitted maximal effect; nearly all actives have a fitted effect of over 35% in size
Lassa entry inh – inhibitors of Lassa virus binding or cell entry | Lassa virus pseudotype entry inhibition, cell reporter | Potency, µM (titrated, usually from 37.9 µM), inactives show at the top dose activity change, negative = inhibition, most hits filed as inhibitors | hit rate 1.2% among 300,000 | AID 540256; calls by dose curve; tested in HEK293 cells; further: potency means the concentration at half of the fitted maximal effect; nearly all actives have a fitted effect of over 50% in size
Numbers without * were called inactive; i = inactive; ? = inconclusive; / = not tested or not shown; [ ] = another dose, or the depositor's remark. In the library only some 6.5% were active in any assay of this set; here they are far more common. On the % scale 0 is the no-effect control and ±100 the full control effect.

SMILES	VACV Venus inh	HCMV inh	Marburg entry inh	FMDV antiviral	Vaccinia mCherry	Lassa entry inh
Nc1ccc2c(c1)OC1(CCCC1)O2	-17.3%	-86.4*	?	1.41µM*	-16.8%	15.8µM*
O=C(CN1CCN(c2ccc(Cl)cc2)CC1)NCc1ccccc1	-21.0%	-11.8	?	-20.5%	-23.6%	6.31µM*
NC(=S)NN=Cc1cc(-c2cccc(N)c2)ccn1	?	-99.7*	/	0.0%	?	/
O=C(Cc1ccc(S(=O)(=O)N2CCOCC2)s1)Nc1cc(C(F)(F)F)cc(C(F)(F)F)c1	/	-80.4*	/	0.0%	/	/
COc1cc(C(=O)CC2(O)C(=O)N(Cc3ccccc3Cl)c3ccccc32)cc(OC)c1OC (stereo not given)	-5.7%	-70.7*	-26.1%[46.1 µM]	-11.7%	-10.3%	?
CC(Oc1ccccc1)C(=O)Nc1ccc(NC(=O)c2ccccc2)cc1 (stereo not given)	-0.8%	14.0	-7.0%	-20.4%	i	26.1%
Cc1cc(C)n(C(=O)CNC(=O)c2cccc(Br)c2)n1	-1.5%	?	12.0%[46.1 µM]	8.4%	i	-3.1%[46.1 µM]
O=C(CS(=O)(=O)c1cccc2nsnc12)Nc1ccccc1Cl	7.9%	4.2	/	19.1%	2.8%	-7.5%[46.1 µM]
CC(NS(=O)(=O)OCC(Cl)(Cl)Cl)c1ccc(C(C)(C)C)cc1 (stereo not given)	20µM*	37.5	/	22.4µM*	11.2µM*	/
CC(=O)N(c1ccc(Cl)cc1)c1cn(C(C)=O)c2ccccc12	-13.5%	72.2	?	-16.1%	-5.0%	-27.5%[46.1 µM]
O=C(Nc1ccccc1)c1ccc(F)c(S(=O)(=O)N2CCOCC2)c1	/	-13.7	2.1%	-4.5%	/	-21.0%
C=CCC[C@@H](Cc1ccc(F)cc1)C(=O)OC[C@@H](Cc1c[nH]c2ccccc12)NC(=O)[C@H](CC=C)CC(=O)N[C@H](CO)Cc1ccccc1	11.2µM*	?	/	-24.0%	-32.0%	/
CSc1ccc(/C=N\NC(=O)CNc2ccc(C)cc2)cc1	-18.2%	9.7	-7.6%	/	-22.3%	1.3µM*
Cc1ncc(CO)c(CNc2ccc(Oc3ccccc3)cc2)c1O	-8.9%	-70.1*	-26.5%[46.1 µM]	-26.3%	?	?
CCc1cccc(NC(=O)C(Cc2ccccc2)n2cccc2)c1 (stereo not given)	-1.6%	-19.5	?	3.8%	-4.5%	/
Cc1cccc(OCC(=O)Nc2ccc3c(c2)nc(CCN2CCCCC2)n3C)c1	/	-86.2*	/	-3.3%	/	/
c1ccc(-c2cc3c(Nc4cccnc4)nccc3[nH]2)cc1	/	10.8	/	/	/	/
Cc1ccc(Nc2nc(-c3c(C)nc4ccccn34)cs2)cc1	10µM*	-101.4*	-40.9%	25.1µM*	?	?
COc1ccccc1NC(=O)c1ccc([N+](=O)[O-])o1	/	-62.7*	/	-25.6%	/	/
COC(=O)[C@@H]1CCCN1C(=O)c1c(OC)cc(=O)n2c1CCN(Cc1ccc3c(c1)CCO3)CC2	2.1%	/	/	-4.8%	-8.4%	/
Cc1oc(-c2ccc(Cl)cc2)nc1CN1CCC(C(=O)NCCCN2CCOCC2)CC1	/	96.4	13µM*	-1.7%	/	?
Cc1cc2ncc(-c3cccc(Br)c3)nc2cc1C	/	132.9	/	/	/	/
CC(C)C[C@@H]1CN(CCCC[C@H]2CNC(=O)C(=O)N2CCC2CCCCC2)C(=O)C(=O)N1CCC1CCCCC1	?	-14.7	/	?	?	/
CCOC(=O)c1cnc2c(ccc3ccccc32)c1Nc1cccc(Cl)c1	3.6%	29.9	/	-19.0%	i	18.5%[46.1 µM]
